Measurements taken from PubChem BioAssay AID1159580 (chemical genetic matrix, 2015).
“And” between values parts separate entries of the source, which are not always exact repeats. Equal values may be shown once. The whole screen tested about 5,500 compounds, of which about 2,000 (36%) were called active. Not shown: some 18% with an inconclusive outcome. Rule as the data show it: active = normalized growth mostly below about 0.91 (no sharp cut-off); inconclusive = no clear call, values can overlap the other calls; inactive = mostly above about 0.92. Some of the results follow.

Test: chemical genetic growth profiling, strain panel (AID 1159580);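 also: tested at 20 µM; growth read once vehicle control cultures reached saturation at 30 °C; 1 = growth at the plate median or of vehicle wells; lower values mean less growth of the strain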
Details: growth OD

Measured: normalized growth

NC(=O)CN1CCCC1=O
inactive: S. cerevisiae deletion strains, locus YKL009W, strain mrt4, active compounds read low 1.01 | S. cerevisiae deletion strains, locus YKL068W, active compounds read low 1 | S. cerevisiae deletion strains, locus YKL085W, strain MDH1 (second series), active compounds read low 1.02 | S. cerevisiae deletion strains, locus YKL085W, strain MDH1, active compounds read low 1.02 | S. cerevisiae deletion strains, locus YKL160W, strain elf1, active compounds read low 0.967 | S. cerevisiae deletion strains, locus YKL190W, strain CNB1, active compounds read low 1 | S. cerevisiae deletion strains, locus YKR001C, strain vps1, active compounds read low 1.01 | S. cerevisiae deletion strains, locus YKR026C, strain gcn3, active compounds read low 0.992 | S. cerevisiae deletion strains, locus YKR091W, strain srl3, active compounds read low 0.995 | S. cerevisiae deletion strains, locus YLL001W, strain dnm1, active compounds read low 0.958 | S. cerevisiae deletion strains, locus YLL026W, active compounds read low 0.999 | S. cerevisiae deletion strains, locus YLL041C, strain sdh2, active compounds read low 0.992 | S. cerevisiae deletion strains, locus YLR027C, strain aat2, active compounds read low 0.999 | S. cerevisiae deletion strains, locus YLR039C, strain RIC1, active compounds read low 1.01 | S. cerevisiae deletion strains, locus YLR058C, strain SHM2, active compounds read low 1.01 | S. cerevisiae deletion strains, locus YLR102C, strain apc9, active compounds read low 1.01 | S. cerevisiae deletion strains, locus YLR113W, strain HOG1, active compounds read low 0.954 | S. cerevisiae deletion strains, locus YLR221C, strain rsa3, active compounds read low 0.989 | S. cerevisiae deletion strains, locus YLR258W, strain gsy2, active compounds read low 0.99 | S. cerevisiae deletion strains, locus YLR262C, strain YPT6 (second series), active compounds read low 0.987 | S. cerevisiae deletion strains, locus YLR262C, strain YPT6, active compounds read low 1.02 | S. cerevisiae deletion strains, locus YLR268W, strain sec22, active compounds read low 1.01 | S. cerevisiae deletion strains, locus YLR320W, strain mms22, active compounds read low 0.958 | S. cerevisiae deletion strains, locus YLR330W, strain CHS5, active compounds read low 0.996 | S. cerevisiae deletion strains, locus YLR342W, strain FKS1 (second series), active compounds read low 1.02 | S. cerevisiae deletion strains, locus YLR342W, strain FKS1, active compounds read low 0.98 | S. cerevisiae deletion strains, locus YLR357W, strain rsc2, active compounds read low 0.977 | S. cerevisiae deletion strains, locus YLR370C, strain arc18, active compounds read low 0.99 | S. cerevisiae deletion strains, locus YLR371W, strain rom2, active compounds read low 1.01 | S. cerevisiae deletion strains, locus YLR384C, strain iki3, active compounds read low 0.977 | S. cerevisiae deletion strains, locus YLR418C, strain cdc73, active compounds read low 1.01 | S. cerevisiae deletion strains, locus YML016C, strain PPZ1, active compounds read low 0.999 | S. cerevisiae deletion strains, locus YML032C, strain rad52, active compounds read low 1.01 | S. cerevisiae deletion strains, locus YML120C, strain ndi1, active compounds read low 0.983 | S. cerevisiae deletion strains, locus YML124C, strain tub3, active compounds read low 1.01 | S. cerevisiae deletion strains, locus YMR058W, strain fet3, active compounds read low 0.988 | S. cerevisiae deletion strains, locus YMR078C, strain ctf18, active compounds read low 1 | S. cerevisiae deletion strains, locus YMR125W, strain sto1, active compounds read low 0.996 | S. cerevisiae deletion strains, locus YMR129W, active compounds read low 1 | S. cerevisiae deletion strains, locus YMR205C, strain PFK2, active compounds read low 0.973 | S. cerevisiae deletion strains, locus YMR223W, strain ubp8, active compounds read low 1.01 | S. cerevisiae deletion strains, locus YMR231W, strain pep5, active compounds read low 0.997 | S. cerevisiae deletion strains, locus YMR263W, strain SAP30, active compounds read low 0.993 | S. cerevisiae deletion strains, locus YMR307W, strain GAS1, active compounds read low 1.06 | S. cerevisiae deletion strains, locus YNL067W, strain RPL9B, active compounds read low 1.01 | S. cerevisiae deletion strains, locus YNL071W, strain lat1, active compounds read low 0.991 | S. cerevisiae deletion strains, locus YNL128W, strain TEP1, active compounds read low 1.05 | S. cerevisiae deletion strains, locus YNL153C, strain GIM3, active compounds read low 0.979 and 1.17 | S. cerevisiae deletion strains, locus YNL175C, strain NOP13, active compounds read low 0.997 | S. cerevisiae deletion strains, locus YNL183C, strain NPR1, active compounds read low 0.915 | S. cerevisiae deletion strains, locus YNL197C, strain WHI3, active compounds read low 1.01 | S. cerevisiae deletion strains, locus YNL209W, strain ssb2, active compounds read low 0.998 | S. cerevisiae deletion strains, locus YNL224C, strain SQS1, active compounds read low 0.995 | S. cerevisiae deletion strains, locus YNL233W, strain BNI4, active compounds read low 0.985 | S. cerevisiae deletion strains, locus YNL248C, strain rpa49, active compounds read low 0.982 | S. cerevisiae deletion strains, locus YNL250W, strain rad50, active compounds read low 1 | S. cerevisiae deletion strains, locus YNL271C, strain bni1, active compounds read low 1.01 | S. cerevisiae deletion strains, locus YNL298W, strain CLA4, active compounds read low 1.03 | S. cerevisiae deletion strains, locus YNL307C, strain MCK1, active compounds read low 1.03 | S. cerevisiae deletion strains, locus YNL322C, strain KRE1 (second series), active compounds read low 0.992 | S. cerevisiae deletion strains, locus YNL322C, strain KRE1, active compounds read low 1 | S. cerevisiae deletion strains, locus YNR049C, strain mso1, active compounds read low 0.99 | S. cerevisiae deletion strains, locus YNR052C, strain pop2, active compounds read low 1.01 | S. cerevisiae deletion strains, locus YOL006C, strain TOP1, active compounds read low 1.04 | S. cerevisiae deletion strains, locus YOL012C, strain htz1 0.826 | S. cerevisiae deletion strains, locus YOL147C, strain pex11, active compounds read low 1.01 | S. cerevisiae deletion strains, locus YOR001W, strain rrp6, active compounds read low 1.01 | S. cerevisiae deletion strains, locus YOR061W, strain CKA2, active compounds read low 1.01 | S. cerevisiae deletion strains, locus YOR069W, strain VPS5, active compounds read low 1.01 | S. cerevisiae deletion strains, locus YOR070C, strain gyp1, active compounds read low 0.993 | S. cerevisiae deletion strains, locus YOR080W, strain dia2, active compounds read low 0.994 | S. cerevisiae deletion strains, locus YOR083W, strain WHI5 (second series), active compounds read low 0.99 | S. cerevisiae deletion strains, locus YOR083W, strain WHI5, active compounds read low 0.968 | S. cerevisiae deletion strains, locus YOR106W, strain vam3, active compounds read low 0.967 | S. cerevisiae deletion strains, locus YOR136W, strain idh2, active compounds read low 1 | S. cerevisiae deletion strains, locus YOR144C, strain elg1, active compounds read low 0.998 | S. cerevisiae deletion strains, locus YOR184W, strain ser1, active compounds read low 1 | S. cerevisiae deletion strains, locus YOR231W, strain MKK1, active compounds read low 0.984 | S. cerevisiae deletion strains, locus YOR265W, strain rbl2, active compounds read low 0.992 | S. cerevisiae deletion strains, locus YOR270C, strain vph1, active compounds read low 0.97 | S. cerevisiae deletion strains, locus YOR290C, strain snf2, active compounds read low 0.99 | S. cerevisiae deletion strains, locus YOR316C, strain cot1, active compounds read low 1.02 | S. cerevisiae deletion strains, locus YPL051W, strain arl3, active compounds read low 0.99 | S. cerevisiae deletion strains, locus YPL055C, strain LGE1, active compounds read low 0.968 | S. cerevisiae deletion strains, locus YPL078C, strain atp4, active compounds read low 0.979 | S. cerevisiae deletion strains, locus YPL106C, strain sse1, active compounds read low 0.958 | S. cerevisiae deletion strains, locus YPL240C, strain hsp82, active compounds read low 0.999 | S. cerevisiae deletion strains, locus YPL241C, strain CIN2, active compounds read low 1.01 and 1 | S. cerevisiae deletion strains, locus YPL256C, strain CLN2, active compounds read low 0.979 | S. cerevisiae deletion strains, locus YPR119W, strain clb2, active compounds read low 1 | S. cerevisiae deletion strains, locus YPR141C, strain kar3, active compounds read low 1.01 | S. cerevisiae deletion strains, locus YPR163C, strain tif3, active compounds read low 1.01 | S. cerevisiae deletion strains, locus YPR167C, strain met16, active compounds read low 1 | S. cerevisiae deletion strains, strain wtn01, active compounds read low 1.01 | S. cerevisiae strains, strain wild type, active compounds read low 1
